± gives the standard deviation of the averaged measurements. Of roughly 6,500 targets only a part is listed; those with the largest changes were picked by preference.
Experiments:
Assay in all cases: NP40-soluble protein abundance relative to vehicle (solubility fold change) (ratio); higher = more soluble protein in presence of ATP
[1] = target: A0A075B6F5|F5GXR6|Q8IUG5|Q8IUG5-2 (UniProt Q8IUG5)
Method in brief: (§1)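 Jurkat crude lysate prepared with a Dounce homogeniser was treated at eight concentrations spanning 0.1 to 10 mM, 10 min at room temperature then 3 min at 37 °C. Solubilisation with 0.8% NP40 and benzonase and ultracentrifugation preceded TMT labelling of the supernatant for LC-MS/MS. Fold change against the detergent-processed vehicle was determined per replicate from vsn-normalised intensities, across three independent experiments.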

A0A087WTM7|P04114 = A0A087WTM7|P04114 (UniProt P04114)
Method in brief: as §1

A0A087WV29|Q9H0A0 = target: T1, A0A087WV29|Q9H0A0 (UniProt Q9H0A0)
T1 sequence (whole entry): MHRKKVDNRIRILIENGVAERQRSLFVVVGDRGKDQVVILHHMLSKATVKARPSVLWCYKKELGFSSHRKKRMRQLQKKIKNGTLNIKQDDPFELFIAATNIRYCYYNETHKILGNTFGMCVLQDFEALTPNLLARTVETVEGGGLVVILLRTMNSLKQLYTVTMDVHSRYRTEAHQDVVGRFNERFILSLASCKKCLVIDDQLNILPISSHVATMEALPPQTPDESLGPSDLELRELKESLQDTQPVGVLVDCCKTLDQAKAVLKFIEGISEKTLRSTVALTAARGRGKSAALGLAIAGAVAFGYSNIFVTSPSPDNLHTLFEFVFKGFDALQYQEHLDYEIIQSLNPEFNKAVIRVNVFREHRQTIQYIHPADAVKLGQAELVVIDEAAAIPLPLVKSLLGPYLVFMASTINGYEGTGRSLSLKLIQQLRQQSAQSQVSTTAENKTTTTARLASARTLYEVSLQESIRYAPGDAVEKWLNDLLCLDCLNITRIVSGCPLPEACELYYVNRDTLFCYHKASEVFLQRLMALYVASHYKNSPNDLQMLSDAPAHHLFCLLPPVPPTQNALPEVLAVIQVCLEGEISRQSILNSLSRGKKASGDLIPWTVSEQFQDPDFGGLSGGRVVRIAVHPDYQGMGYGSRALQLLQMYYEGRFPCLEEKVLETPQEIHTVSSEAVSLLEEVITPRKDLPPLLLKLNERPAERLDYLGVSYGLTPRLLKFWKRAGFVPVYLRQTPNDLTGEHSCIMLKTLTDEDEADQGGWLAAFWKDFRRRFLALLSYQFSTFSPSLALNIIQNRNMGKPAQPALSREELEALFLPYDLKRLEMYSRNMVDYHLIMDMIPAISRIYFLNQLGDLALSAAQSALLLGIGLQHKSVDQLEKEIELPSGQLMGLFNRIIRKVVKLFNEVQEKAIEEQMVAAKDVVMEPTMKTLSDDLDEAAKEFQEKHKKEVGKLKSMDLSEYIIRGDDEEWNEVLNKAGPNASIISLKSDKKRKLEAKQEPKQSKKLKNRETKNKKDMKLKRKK
Method in brief: as §1

[2] = target: T2, A0A087WVA8|Q8IWB9|Q8IWB9-2 (UniProt Q8IWB9)
T2 sequence (whole entry): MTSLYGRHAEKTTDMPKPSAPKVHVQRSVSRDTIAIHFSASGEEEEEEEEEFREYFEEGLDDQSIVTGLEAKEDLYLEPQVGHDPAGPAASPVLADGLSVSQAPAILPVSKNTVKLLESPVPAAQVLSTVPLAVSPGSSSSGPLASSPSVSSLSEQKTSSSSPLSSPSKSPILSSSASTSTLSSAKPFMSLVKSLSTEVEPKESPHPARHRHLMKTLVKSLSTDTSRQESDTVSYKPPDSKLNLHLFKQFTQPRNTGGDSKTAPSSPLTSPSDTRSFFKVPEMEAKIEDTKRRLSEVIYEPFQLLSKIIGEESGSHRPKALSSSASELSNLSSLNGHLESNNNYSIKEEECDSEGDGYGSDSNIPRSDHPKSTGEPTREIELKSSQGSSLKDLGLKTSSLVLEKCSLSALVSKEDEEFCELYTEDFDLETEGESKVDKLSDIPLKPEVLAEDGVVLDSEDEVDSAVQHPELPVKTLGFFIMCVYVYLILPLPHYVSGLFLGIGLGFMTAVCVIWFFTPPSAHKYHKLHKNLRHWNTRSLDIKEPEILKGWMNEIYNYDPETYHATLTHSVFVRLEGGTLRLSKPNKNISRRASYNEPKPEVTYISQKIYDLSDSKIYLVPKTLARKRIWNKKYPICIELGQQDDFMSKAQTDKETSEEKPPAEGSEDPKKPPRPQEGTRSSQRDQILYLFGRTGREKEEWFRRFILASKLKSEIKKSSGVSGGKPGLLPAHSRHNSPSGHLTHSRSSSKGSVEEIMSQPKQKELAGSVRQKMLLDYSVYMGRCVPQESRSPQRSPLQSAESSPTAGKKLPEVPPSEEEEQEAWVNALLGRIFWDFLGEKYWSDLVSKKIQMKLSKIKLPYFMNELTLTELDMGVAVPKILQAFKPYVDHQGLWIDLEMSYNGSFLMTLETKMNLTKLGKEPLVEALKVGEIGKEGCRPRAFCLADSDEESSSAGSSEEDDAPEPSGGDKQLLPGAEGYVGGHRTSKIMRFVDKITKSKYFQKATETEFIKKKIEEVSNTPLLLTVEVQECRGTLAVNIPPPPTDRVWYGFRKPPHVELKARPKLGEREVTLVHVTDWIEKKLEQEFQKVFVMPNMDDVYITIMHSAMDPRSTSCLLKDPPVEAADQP
Method in brief: as §1

A0A087WWP8 = A0A087WWP8 (UniProt Q5VWQ0)
Sequence of A0A087WWP8 (Q5VWQ0 whole entry): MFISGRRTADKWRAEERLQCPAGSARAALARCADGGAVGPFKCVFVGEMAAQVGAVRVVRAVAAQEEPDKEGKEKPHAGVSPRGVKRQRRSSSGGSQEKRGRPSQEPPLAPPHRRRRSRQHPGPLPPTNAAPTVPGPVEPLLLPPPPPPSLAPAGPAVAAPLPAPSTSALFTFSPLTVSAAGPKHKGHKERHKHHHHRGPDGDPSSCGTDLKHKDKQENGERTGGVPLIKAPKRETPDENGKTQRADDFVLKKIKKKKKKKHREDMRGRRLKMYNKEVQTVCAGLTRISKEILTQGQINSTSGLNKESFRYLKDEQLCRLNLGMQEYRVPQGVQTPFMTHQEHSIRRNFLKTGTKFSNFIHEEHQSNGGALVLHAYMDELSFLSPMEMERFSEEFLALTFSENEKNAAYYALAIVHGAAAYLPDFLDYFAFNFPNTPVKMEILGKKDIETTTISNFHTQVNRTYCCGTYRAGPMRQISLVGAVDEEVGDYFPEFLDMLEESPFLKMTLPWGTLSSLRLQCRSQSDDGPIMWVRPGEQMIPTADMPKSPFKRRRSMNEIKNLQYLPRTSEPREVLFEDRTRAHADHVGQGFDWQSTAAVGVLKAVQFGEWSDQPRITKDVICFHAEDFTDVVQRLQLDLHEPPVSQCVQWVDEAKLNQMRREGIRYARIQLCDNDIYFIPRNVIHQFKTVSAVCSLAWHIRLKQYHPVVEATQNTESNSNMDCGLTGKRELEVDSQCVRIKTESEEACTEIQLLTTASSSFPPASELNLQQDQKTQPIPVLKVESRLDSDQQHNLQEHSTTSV
Method in brief: as §1

Sequence of A0A075B6F5|F5GXR6|Q8IUG5|Q8IUG5-2 (Q8IUG5 whole entry, one chain of several): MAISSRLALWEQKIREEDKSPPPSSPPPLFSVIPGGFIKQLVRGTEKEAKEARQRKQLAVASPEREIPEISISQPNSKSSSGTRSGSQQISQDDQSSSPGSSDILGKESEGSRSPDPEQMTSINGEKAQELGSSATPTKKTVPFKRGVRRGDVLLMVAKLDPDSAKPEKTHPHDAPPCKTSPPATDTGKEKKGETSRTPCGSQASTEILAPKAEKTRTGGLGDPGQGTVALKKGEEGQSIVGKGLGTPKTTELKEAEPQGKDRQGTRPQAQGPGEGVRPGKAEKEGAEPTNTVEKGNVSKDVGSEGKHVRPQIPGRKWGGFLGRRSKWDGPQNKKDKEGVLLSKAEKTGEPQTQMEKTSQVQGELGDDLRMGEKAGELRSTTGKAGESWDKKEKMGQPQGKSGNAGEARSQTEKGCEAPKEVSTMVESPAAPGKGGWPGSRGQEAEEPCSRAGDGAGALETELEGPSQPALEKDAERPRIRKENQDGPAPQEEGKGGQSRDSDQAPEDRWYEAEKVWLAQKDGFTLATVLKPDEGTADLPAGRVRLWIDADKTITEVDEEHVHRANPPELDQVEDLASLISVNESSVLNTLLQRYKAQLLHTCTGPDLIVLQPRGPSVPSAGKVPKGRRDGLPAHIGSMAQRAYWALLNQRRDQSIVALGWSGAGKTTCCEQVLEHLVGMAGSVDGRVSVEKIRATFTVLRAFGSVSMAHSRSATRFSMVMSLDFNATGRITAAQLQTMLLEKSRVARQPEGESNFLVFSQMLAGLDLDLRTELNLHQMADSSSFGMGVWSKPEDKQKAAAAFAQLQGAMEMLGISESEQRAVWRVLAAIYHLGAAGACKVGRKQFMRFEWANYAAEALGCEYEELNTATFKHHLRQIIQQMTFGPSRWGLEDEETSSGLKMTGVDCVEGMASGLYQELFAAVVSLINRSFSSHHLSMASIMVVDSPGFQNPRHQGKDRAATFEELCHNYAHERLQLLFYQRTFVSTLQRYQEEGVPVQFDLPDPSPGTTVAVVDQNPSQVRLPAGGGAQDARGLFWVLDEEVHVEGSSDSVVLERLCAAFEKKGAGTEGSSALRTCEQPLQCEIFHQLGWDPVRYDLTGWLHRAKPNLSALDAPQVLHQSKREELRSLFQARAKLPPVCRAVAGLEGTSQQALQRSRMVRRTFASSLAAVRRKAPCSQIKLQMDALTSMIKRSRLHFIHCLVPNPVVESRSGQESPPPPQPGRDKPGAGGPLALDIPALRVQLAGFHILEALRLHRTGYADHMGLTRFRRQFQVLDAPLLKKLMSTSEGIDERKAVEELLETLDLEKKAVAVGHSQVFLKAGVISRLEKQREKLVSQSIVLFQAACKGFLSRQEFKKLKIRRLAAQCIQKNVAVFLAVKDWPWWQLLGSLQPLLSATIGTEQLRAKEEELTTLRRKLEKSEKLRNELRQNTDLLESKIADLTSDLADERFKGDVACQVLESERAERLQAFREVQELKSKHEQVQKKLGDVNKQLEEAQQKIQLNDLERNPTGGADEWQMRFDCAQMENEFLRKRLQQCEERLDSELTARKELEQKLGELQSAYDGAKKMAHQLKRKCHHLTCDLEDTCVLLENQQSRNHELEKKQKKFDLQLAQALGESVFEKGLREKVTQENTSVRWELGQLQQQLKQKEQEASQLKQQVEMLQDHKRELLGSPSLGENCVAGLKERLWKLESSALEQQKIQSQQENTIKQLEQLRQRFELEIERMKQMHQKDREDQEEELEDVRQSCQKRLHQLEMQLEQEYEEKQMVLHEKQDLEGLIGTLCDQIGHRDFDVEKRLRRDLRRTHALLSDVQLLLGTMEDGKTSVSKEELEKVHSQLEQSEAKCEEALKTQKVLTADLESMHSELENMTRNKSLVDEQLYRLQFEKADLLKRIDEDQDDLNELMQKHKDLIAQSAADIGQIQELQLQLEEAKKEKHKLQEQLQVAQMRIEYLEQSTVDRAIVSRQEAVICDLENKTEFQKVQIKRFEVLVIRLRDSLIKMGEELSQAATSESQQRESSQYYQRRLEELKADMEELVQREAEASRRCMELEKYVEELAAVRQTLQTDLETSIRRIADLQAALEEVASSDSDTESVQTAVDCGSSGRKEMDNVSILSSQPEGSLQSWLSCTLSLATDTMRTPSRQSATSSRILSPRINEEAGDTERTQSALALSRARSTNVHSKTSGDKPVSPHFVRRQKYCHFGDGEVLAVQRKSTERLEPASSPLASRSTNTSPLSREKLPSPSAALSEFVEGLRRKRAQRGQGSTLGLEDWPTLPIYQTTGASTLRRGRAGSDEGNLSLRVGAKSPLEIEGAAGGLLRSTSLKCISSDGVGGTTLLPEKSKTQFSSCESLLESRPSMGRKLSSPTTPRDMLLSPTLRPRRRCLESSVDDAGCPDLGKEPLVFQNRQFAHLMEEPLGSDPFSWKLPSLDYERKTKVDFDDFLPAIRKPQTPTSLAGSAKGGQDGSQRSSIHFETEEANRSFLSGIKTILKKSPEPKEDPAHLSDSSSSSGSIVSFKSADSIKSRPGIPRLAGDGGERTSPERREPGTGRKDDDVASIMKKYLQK

Structure (SMILES): Nc1ncnc2c1ncn2[C@@H]1O[C@H](COP(=O)(O)OP(=O)(O)OP(=O)(O)O)[C@@H](O)[C@H]1O [adenosine triphosphate]
- NP40-soluble protein abundance ([1]; concentration: 1mM): 0.986 ± 0.023
- NP40-soluble protein abundance ([1]; concentration: 2mM): 0.927 ± 0.014
- NP40-soluble protein abundance ([1]; concentration: 4mM): 1.1 ± 0.016
- NP40-soluble protein abundance ([1]; concentration: 6mM): 1.06 ± 0.022
- NP40-soluble protein abundance ([1]; concentration: 8mM): 1.14 ± 0.13
- NP40-soluble protein abundance ([1]; concentration: 10mM): 1.18 ± 0.18
- NP40-soluble protein abundance (A0A087WTM7|P04114; concentration: 1mM): 1.09 ± 0.039
- NP40-soluble protein abundance (A0A087WTM7|P04114; concentration: 2mM): 1.05 ± 0.029
- NP40-soluble protein abundance (A0A087WTM7|P04114; concentration: 4mM): 0.98 ± 0.11
- NP40-soluble protein abundance (A0A087WTM7|P04114; concentration: 6mM): 0.965 ± 0.086
- NP40-soluble protein abundance (A0A087WTM7|P04114; concentration: 8mM): 0.976 ± 0.082
- NP40-soluble protein abundance (A0A087WTM7|P04114; concentration: 10mM): 0.989 ± 0.074
- NP40-soluble protein abundance (A0A087WV29|Q9H0A0; concentration: 1mM): 1.2 ± 0.1
- NP40-soluble protein abundance (A0A087WV29|Q9H0A0; concentration: 2mM): 1.37 ± 0.1
- NP40-soluble protein abundance (A0A087WV29|Q9H0A0; concentration: 4mM): 1.59 ± 0.11
- NP40-soluble protein abundance (A0A087WV29|Q9H0A0; concentration: 6mM): 1.69 ± 0.18
- NP40-soluble protein abundance (A0A087WV29|Q9H0A0; concentration: 8mM): 2.15 ± 0.14
- NP40-soluble protein abundance (A0A087WV29|Q9H0A0; concentration: 10mM): 2.32 ± 0.22
- NP40-soluble protein abundance ([2]; concentration: 1mM): 1.02 ± 0.043
- NP40-soluble protein abundance ([2]; concentration: 2mM): 0.975 ± 0.072
- NP40-soluble protein abundance ([2]; concentration: 4mM): 0.984 ± 0.062
- NP40-soluble protein abundance ([2]; concentration: 6mM): 0.982 ± 0.024
- NP40-soluble protein abundance ([2]; concentration: 8mM): 0.973 ± 0.07
- NP40-soluble protein abundance ([2]; concentration: 10mM): 0.993 ± 0.052
- NP40-soluble protein abundance (A0A087WWP8; concentration: 1mM): 1.48 ± 0.058
- NP40-soluble protein abundance (A0A087WWP8; concentration: 2mM): 1.53 ± 0.045
- NP40-soluble protein abundance (A0A087WWP8; concentration: 4mM): 1.61 ± 0.043

Source: the supplement of paper PMC6411743
